Screening results as filed in PubChem BioAssay.
Sm TGR block – qHTS Assay for the Inhibitors of Schistosoma Mansoni Peroxiredoxins; 360,000 compounds, 3% hits; Potency, µM (highest dose often 114 µM), for inactives: at the highest dose activity change, negative = inhibition, hits mostly inhibitors; AID 485364, 2010; purified TGR, DTNB reduction, TNB absorbance 405 nm; Schistosoma mansoni thioredoxin glutathione reductase (TGR), Q962Y6; further: potency means the concentration at half of the fitted maximal effect; nearly all actives have a fitted effect of over 60% in size
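Kinetic colorimetric format: TGR-catalysed, NADPH-driven DTNB reduction monitored via TNB absorbance. Enzyme dispensed at 20 nM; compound exposure 15 min at room temperature before reaction start.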
FMDV inh – High Throughput Screening for Foot and Mouth Disease Virus Antivirals | FMDV antiviral cell-based qHTS | Potency, µM (titrated, usually from 57.9 µM), for the others: top-dose activity change, negative = inhibition, usual class: inhibitors | 410,000 compounds, 1.2% hits | AID 1159524, 2015; calls by dose curve; tested in HEK293T cells; further: read-out not given here; potency means the concentration at half of the fitted maximal effect; nearly all actives have a fitted effect of over 45% in size
FBPA Giardia inh – qHTS Assay for Inhibitors of Fructose-1,6-bisphosphate Aldolase from Giardia Lamblia; 290,000 compounds, 0.71% hits; purified Giardia FBPA; Potency, µM (doses to about 59.6 µM), inactives show at the highest dose activity, negative = inhibition, usual class: inhibitors; AID 2451, 2010; A8B2U2; further: potency means the concentration at half of the fitted maximal effect; nearly all actives have a fitted effect of over 55% in size
Target sequence (A8B2U2 whole entry, looked up): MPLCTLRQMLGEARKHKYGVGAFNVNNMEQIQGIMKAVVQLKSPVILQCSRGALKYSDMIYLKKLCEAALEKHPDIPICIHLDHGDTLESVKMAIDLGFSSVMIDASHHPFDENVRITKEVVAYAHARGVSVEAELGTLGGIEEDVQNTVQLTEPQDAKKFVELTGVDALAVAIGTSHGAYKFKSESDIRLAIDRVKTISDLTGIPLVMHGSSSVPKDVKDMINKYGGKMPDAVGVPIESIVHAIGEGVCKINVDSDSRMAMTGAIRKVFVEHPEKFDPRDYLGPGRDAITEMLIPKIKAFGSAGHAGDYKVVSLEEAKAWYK
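40 nM FBPA preincubated 10 min at RT with compound (up to 57.5 uM final), then substrate plus GAPDH/TPI/NAD/arsenate coupling and diaphorase/resazurin added. Fluorescence read after 20 min at RT, 525/598 nm.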
Tb PYK inh – qHTS of Trypanosoma Brucei Inhibitors. TbPYK enzyme, Kinase-Glo Plus ATP luminescence, 45 min. Potency, µM (titrated, usually from 76.8 µM), for the others: at the highest dose activity, negative = inhibition, most hits filed as inhibitors. 410,000 compounds, 0.12% hits. pyruvate kinase (Trypanosoma brucei), Q57TT1; further: potency means the concentration at half of the fitted maximal effect; nearly all actives have a fitted effect of over 50% in size
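ADP (130 uM final) triggers the TbPYK reaction after compound addition; incubation is 45 min at room temperature. Kinase-Glo Plus is then added and luminescence imaged. Normalized data are fitted to concentration-effect curves.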
HCMV inh – qHTS Assay for inhibitors of the human cytomegalovirus (HCMV); AID 1259415, 2018; HFF cells, HCMV-luciferase reporter, 72 h; hits give low values; activity change, negative = inhibition, % at 57.5 µM; 410,000 compounds, 4.5% hits; in the data active means activity change below about -60%; inconclusive means no clear call, values can overlap the other calls; inactive means above about -39%
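Cell-based, HFFs, 1000 cells/well, 16 h 37C; cpds in DMSO + HCMV-luc, MOI 1 PFU/cell; 72 h 37C; OneGlo luminescence after 5 min RT; norm. to buffer vs Salinomycin 10uM.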
RE007 growth inh – qHTS Assay for Inhibitors of the HIV-1 protein Vpr; S. pombe RE007 Vpr strain, BacTiter-Glo ATP luminescence, 24 h; Potency, µM (series often up to 92.2 µM), for the others: top-dose activity change, negative = less growth, usual class: inhibitors; 360,000 compounds, 0.21% hits; active means well fitted falling curve with a large enough effect; inconclusive means small, poorly fitted or top-dose-only effect; inactive means no such curve, though single readings can be large or run the other way; further: potency means the concentration at half of the fitted maximal effect; nearly all actives have a fitted effect of over 50% in size
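Fission yeast strain RE007, carrying one chromosomally integrated HIV-1 vpr copy, was seeded at OD 0.01 in PMG+AL medium with 23 nL pinned compound. After 24 h at 30 °C and 99% humidity, viability was read by BacTiter-Glo luminescence.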
An asterisk follows results filed as active; ? = inconclusive; · = no result shown; [ ] = dose if it differs, or a comment. Compounds with a hit are over-represented: about 7.7% of the library has one in this group of screens. Unless noted, the call rests on the fitted dose curve; in most records, active means well fitted curve in the direction sought with a large enough effect; inconclusive means small, poorly fitted or top-dose-only effect, or another doubt; inactive means no such curve, though single readings can be large; an effect the other way counts as inactive or inconclusive. On the % scale 0 is the no-effect control and ±100 the full control effect.

SMILES	Sm TGR block	FMDV inh	FBPA Giardia inh	Tb PYK inh	HCMV inh	RE007 growth inh
COC(=O)c1ccccc1-c1ccc(C(c2c(C)[nH][nH]c2=O)c2c(C)[nH][nH]c2=O)o1	-1.2%	20µM*	4.5%	-6.6%	-33.7	16.0%
Cc1nn(C)c2c1c(C(F)(F)F)cc(=O)n2Cc1cccc(Br)c1	8.7%	2.3%	·	2.0%	-5.2	·
COc1ccc(/C=C2\SC(=O)N(CCC(=O)N3CCCCC3CCO)C2=O)cc1 (stereo not given)	-8.9%	-14.2%	·	-2.8%	-7.5	-3.3%
CC1(C)Cc2c(C#N)c(NC3CCCCC3)nc(-c3ccco3)c2CO1	1.78µM*	·	?	·	·	·
C[n+]1c(-c2ccccc2)cc2c(=Cc3ccc([N+](=O)[O-])cc3)c3ccccc3n21	·	?	·	-13.1%	-100.8*	-26.8%
COc1cc(CN2CCNC(=O)C2CC(=O)O)cc(OC)c1 (stereo not given)	-12.1%	7.4%	0.6%	4.9%	-10.5	1.2%
CCOC(=O)NC1(NC(C)C)Oc2ccccc2O1	44.7µM*	-18.0%	-5.0%	5.2%	14.4	9.0%
COc1cc(CNc2ncnc3c2ncn3[C@H]2CN(Cc3ccc(-c4ccccc4)cc3)C[C@@H](CO)O2)cc(OC)c1OC	·	?	·	-10.1%	-65.9*	0.4%
CCOc1cccc2cc(-c3nc(-c4ccccc4C)no3)c(=O)oc12	-4.5%	9.5%	·	-0.6%	?	·
O=c1[nH]c(SCc2nc3c(cnn3-c3ccccc3)c(=O)[nH]2)nc2ccccc12	3.7%	8.9%	-13.4%	1.1%	-92.2*	2.9%
CCOC(=O)C1(Cc2ccccc2C)CCCN(Cc2cc(OC)c(O)c(OC)c2)C1 (stereo not given)	4.47µM*	-6.2%	?	-2.2%	20.7	-0.1%
Cc1ccc(CNC(=O)C2CCN(S(=O)(=O)c3c(C)noc3/C=C/c3ccco3)CC2)cc1	39.8µM*	-23.2%	-4.9%	1.6%	-6.6	4.4%
O=C(Nc1ccc(-c2cn3c(n2)SCC3)cc1)c1ccc2ccccc2n1	0.1%	25.1µM*	-13.7%	-2.2%	9.6	-23.5%
Cc1c(C(=O)N2CCN(c3ccc([N+](=O)[O-])cc3)CC2)sc2ncn(CC(=O)N3CCOCC3)c(=O)c12	14.5%	-16.1%	-1.1%	4.4%	-80.4*	2.9%
CCN1/C(=C/c2ccc3cc(C)ccc3[n+]2CC)Sc2cc(C)c(C)cc21	-12.7%	?	2.0%	-10.7%	-100.0*	?
CCS(=O)(=O)N1CC(=O)N(c2ccc(C)c(C)c2)C(C)(C(=O)NC2CCCCCC2)C1 (stereo not given)	-0.8%	-7.6%	·	5.8%[15.4 µM]	0.0	·
CCn1cc([N+](=O)[O-])c(C(=O)Nc2ccn(C34CC5CC(CC(C5)C3)C4)n2)n1	-8.8%	-21.7%	-1.4%	-6.1%	-31.8	33.0%
O=c1c2cc(NC(=S)NC3CCCCC3)ccc2nc2n1CCCCC2	-5.2%	-26.6%	4.0%	0.2%	-79.5*	0.7%
COCCNc1nc(Oc2ccc(NC(C)=O)cc2)c2sc(-c3ccccc3)cc2n1	·	-17.6%	·	2.2%	-16.4	5.1%
COc1ccc(OC)c(-n2c(-c3cccc(O)c3)n[nH]c2=S)c1	1.0%	·	-10.8%	14.1µM*	27.3	0.7%
COCCn1c(SCc2nc3scc(-c4ccc(Cl)cc4)c3c(=O)[nH]2)nnc1-c1cccc(C)c1	-7.9%	39.8µM*	13.8%	-8.0%	?	28.3%
Cc1nn(C)cc1C(=O)Nc1c(C)nn(Cc2ccccc2Cl)c1C	0.5%	-0.9%	-0.3%	4.9%	-79.5*	6.4%
CCN(CC)c1ccc(N=Nc2nn(C)c(C)c2[N+](=O)[O-])cc1	-9.4%	-8.1%	-12.8%	-13.2%	?	-15.8%
CC(C)OCCCNC1=C(Cl)C(=O)c2ccccc2C1=O	20.9%	23.6%	0.3%	-6.4%	?	?
CN1C(=O)CC[C@@H]1c1cccnc1	·	·	-2.1%[21.7 µM]	·	·	·
SMILES	Sm TGR block	FMDV inh	FBPA Giardia inh	Tb PYK inh	HCMV inh	RE007 growth inh
CCC1c2ccc(C)n2CCN1C(=O)Nc1ccc(F)cc1 (stereo not given)	10µM*	22.3%	?	-17.1%	-6.2	5.1%
Nc1ncnc2c1ncn2[C@@H]1O[C@H](CO)[C@@H](O)[C@H]1O	0.8%	-22.3%	-4.9%	-4.6%	52.0	7.5%
COc1ccc(Cl)cc1NC(=O)N1CCN(S(=O)(=O)c2ccc3c(ccn3C)c2)CC1	-13.2%	?	·	1.0%	2.3	·
CC1=CC(c2ccc(Cl)cc2)n2nc(NC(=O)c3ccccc3)nc2N1 (stereo not given)	44.7µM*	-11.3%	-0.9%	-3.4%	-10.5	33.2%
COc1ccc(Oc2ncc3nc(-c4cc(F)cc(F)c4)c(=O)n(C)c3n2)cc1	·	-14.4%	-5.5%	-0.5%	·	·
Cc1ccc(NC(=O)CSc2ncc3c(n2)-c2ccc(Cl)cc2N(C)S3(=O)=O)cc1F	0.7%	-16.3%	·	-5.1%	-15.8	·
Cn1ncc([N+](=O)[O-])c1C(=O)Nc1cccc2ccccc12	1.4%	13.3%	5.0%	2.8%	-62.9*	7.6%
C/C(=C\C(=O)OCCCCCCCCC(=O)O)C[C@@H]1OCC(C[C@H]2O[C@H]2[C@@H](C)[C@H](C)O)[C@@H](O)[C@H]1O (stereo not given in full)	·	·	21.7%	·	·	·
CCC(=O)Nc1nc2ccccc2n1Cc1ccccc1	0.0%	0.0%	3.7%	5.2%	-91.7*	-0.8%
Cc1cc(C)cc(Nc2ccc3nonc3c2[N+](=O)[O-])c1	·	?	·	1.4%	-82.6*	18.5%
COc1cccc(CNc2nc3cc(-c4ccc(F)cc4)sc3c(=O)n2C)c1OC	·	-19.5%	·	-12.0%	-71.4*	2.5%
CCCSc1ncc(Cl)c(C(=O)Nc2sc(C(C)=O)c(C)c2C(=O)OCC)n1	0.1%	-25.2%	·	4.9%	?	·
COc1cccc(-c2nc(NCCNC(C)=O)c3ccccc3n2)c1	·	11.4%	-5.7%	·	·	·
COCCN(Cc1cc2cc3c(cc2nc1Cl)OCO3)C(=O)c1ccc(C)cc1	-5.9%	?	-17.1%	-1.4%	-69.5*	-3.9%
CC(=O)c1cccc(NC(=O)CSc2ccc(-c3ccco3)nn2)c1	?	?	·	?	-29.1	-11.3%
COc1cc(Br)c(/C=C/c2ccc3cccc(O)c3n2)cc1OC	3.3%	14.2%	10.4%	-1.4%	-86.7*	15.4%
O=C(Cn1nc(-c2ccc(Cl)cc2)ccc1=O)NCc1ccccc1Cl	5.5%	-5.6%	·	-0.9%	26.1	·
